Screens deposited in PubChem BioAssay by National Center for Advancing Translational Sciences (NCATS).
Tau FP inhib = blocks human tau fibril formation measured by polarization; 0.39% of 280,000 active; P10636; AID 1468; Potency, µM (titrated, usually from 57.7 µM), most hits filed as inhibitors; K18 P301L tau heparin fibrillization, Alexa594 FP, 6 h; active means well fitted curve in the direction sought with a large enough effect; inconclusive means small, poorly fitted or top-dose-only effect, or another doubt; inactive means no such curve, though single readings can be large; an effect the other way counts as inactive or inconclusive; further: nearly all actives have a fitted effect of over 55% in size
Target sequence (P10636 561-689 P618L limits assumed): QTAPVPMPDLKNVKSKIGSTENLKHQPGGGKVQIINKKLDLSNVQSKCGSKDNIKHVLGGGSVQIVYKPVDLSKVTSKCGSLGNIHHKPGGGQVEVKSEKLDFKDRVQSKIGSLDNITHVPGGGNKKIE
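Steps: dispense K18 P301L tau (15 uM plus 0.24 uM Alexa 594 tracer, final) in pH 7 sodium acetate; add compound; add heparin (20 uM final); incubate 6 hr, 37 C; add ThT (30 uM final); after 1 hr ambient, read FP.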
ALDH1A1 inh = inhibitors of human aldehyde dehydrogenase 1A1; Purified ALDH1A1, NADH fluorescence, propionaldehyde substrate; 7.3% of 220,000 active; P00352; AID 1030; Potency, µM (titrated, usually from 75.3 µM), most hits filed as inhibitors
JMJD2E inh = inhibitors of human JMJD2E histone demethylase | B2RXH2 | JMJD2E catalytic domain, FDH-coupled NADH fluorescence (FDH is formaldehyde dehydrogenase) | Potency, µM (series often up to 57.1 µM), most hits filed as inhibitors | 1.6% of 230,000 active | AID 2147; further: nearly all actives have a fitted effect of over 50% in size
Tau fluor counter = counter-screen for tau fibril formation inhibitors. tau K18 P301L Alexa594 fluorescence, heparin fibrillization. Potency, µM (top dose mostly 57.7 µM). 0.93% of 280,000 active; active means well fitted curve in the direction sought with a large enough effect; inconclusive means small, poorly fitted or top-dose-only effect, or another doubt; inactive means no such curve, though single readings can be large; an effect the other way counts as inactive or inconclusive; further: nearly all actives have a fitted effect of over 55% in size
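Human tau K18 P301L (15 uM unlabeled, 0.24 uM Alexa 594-labeled) in 100 mM sodium acetate pH 7 with 20 uM heparin, 6 hr at 37 C. ThT 30 uM added, 1 hr ambient; Alexa 594 FP and total fluorescence read at 555/632 nm.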
HPGD block = inhibitors of human 15-hydroxyprostaglandin dehydrogenase (HPGD). P15428. purified HPGD, NADH fluorescence kinetic, PGE2 substrate. Potency, µM, hits mostly inhibitors. 4.3% of 150,000 active
Target sequence (P15428 whole entry, looked up): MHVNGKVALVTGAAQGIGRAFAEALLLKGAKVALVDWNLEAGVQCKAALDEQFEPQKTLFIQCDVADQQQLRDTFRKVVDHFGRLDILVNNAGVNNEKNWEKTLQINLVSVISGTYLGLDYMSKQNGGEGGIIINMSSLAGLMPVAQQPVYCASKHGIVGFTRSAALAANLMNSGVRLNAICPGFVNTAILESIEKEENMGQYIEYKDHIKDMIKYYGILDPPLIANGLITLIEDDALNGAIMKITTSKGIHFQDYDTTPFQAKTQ
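20 nM HPGD preincubated 15 min at room temperature with compound in 50 mM Tris-HCl pH 8, 0.01% Tween 20. Started with 1 mM NAD+ and 30 uM prostaglandin E2; NADH fluorescence (360/450 nm) read 5 times over 30-s intervals, last minus first.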
Tau fibril ThT = tau fibrillization inhibition (ThT binding). P10636. recombinant tau K18 P301L (four-repeat tau fragment), heparin-induced fibrillization, ThT fluorescence. Potency, µM (titrated, usually from 57.4 µM), actives largely listed as inhibitors. 2.1% of 270,000 active. AID 1460; active means well fitted curve in the direction sought with a large enough effect; inconclusive means small, poorly fitted or top-dose-only effect, or another doubt; inactive means no such curve, though single readings can be large; an effect the other way counts as inactive or inconclusive; further: nearly all actives have a fitted effect of over 55% in size
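K18 P301L tau (15 uM + 0.24 uM Alexa 594-tagged), heparin 20 uM, NaOAc pH 7, 6 h 37 C; ThT 30 uM, 1 h RT, ex 450/em 510 nm.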
Of the large screens only hits and unclear results are named; the others gave an inactive call; ! = not confirmed by another sample; [ ] = dose if it differs, or a comment. Most compounds without a hit are left out; they make up all but 9.9% or so of the library. Unless noted, the call rests on the fitted dose curve; in most records, active means well fitted inhibition curve with a large enough effect (not every such curve was filed as active); inconclusive means small, poorly fitted or top-dose-only effect, or another doubt; inactive means no such curve, though single readings can be large or run the other way.

Fc1ccc(CCNCc2ccccc2Cl)cc1	none
C=C(Cl)CCl	ALDH1A1 inh 20µM (no result: Tau FP inhib, JMJD2E inh, Tau fluor counter, Tau fibril ThT)
COc1ccc(C)cc1NC(=O)CN1CCN(CC(=O)Nc2ccccc2F)CC1	ALDH1A1 inh inconclusive
O=C(c1ccc2c(c1)ncn2C1CCCCC1)N1CCC2(CC1)OCCO2	HPGD block 7.94µM
CCN(CC)S(=O)(=O)c1ccc(N=Cc2c(O)n(-c3ccccc3)c(=O)[nH]c2=O)cc1	ALDH1A1 inh 22.4µM, Tau fibril ThT inconclusive
O=C1C=C2C=CC3C[C@@]2(O1)C1CCCCN31 (some centres not stated)	Tau fibril ThT inconclusive
Nc1ccc([N+](=O)[O-])cc1N	none (no result: Tau FP inhib, JMJD2E inh, Tau fluor counter, Tau fibril ThT)
C=C(C=O)C[C@@H]1C[C@H](O)C2OC3C[C@]4(C)OC5/C=C\CC6OC7C(CC=CCC6OC5CCCC4OC3CC2O1)OC1CC2OC3CC(=O)OC3C[C@@H](C)C[C@@]2(C)OC1C[C@@H]7C (some centres not stated)	Tau FP inhib 3.98µM, Tau fibril ThT 3.55µM (no result: ALDH1A1 inh, HPGD block)
COc1cccc(C(=O)N2CCC3(CC2)OCCO3)c1	none (no result: ALDH1A1 inh, HPGD block)
Cc1ccc2c(c1)CC1(CN2C)C(=O)NC(=O)N(CCC2=CCCCC2)C1=O (configuration not stated)	Tau FP inhib inconclusive, ALDH1A1 inh 3.55µM, Tau fibril ThT 25.1µM (no result: HPGD block)
O=C(Nc1ccc(OC(F)(F)F)cc1)C1CCN(S(=O)(=O)c2cccs2)CC1	Tau FP inhib inconclusive (no result: ALDH1A1 inh, JMJD2E inh, HPGD block)
Cc1cccc(C)c1OCc1n[nH]c(=S)n1N	ALDH1A1 inh 25.1µM (no result: HPGD block)
O=C1NC(=O)N(c2ccc(Cl)cc2)C(=O)/C1=C\c1ccc(Sc2nc3ccccc3[nH]2)o1	Tau FP inhib inconclusive, ALDH1A1 inh inconclusive, HPGD block 10µM, Tau fibril ThT 14.1µM
COc1ccc2c(c1)c(CCN1CCOCC1)c(C)n2C(=O)c1cccc(Cl)c1Cl	HPGD block 28.2µM
CN1C(=O)C(Cc2ccc3c(c2)OCO3)C(=O)N(C)C1=O	ALDH1A1 inh 23.8µM
O=C(O)CCCOc1ccc(Cl)cc1Cl	none
Cc1ccccc1-n1c(-c2ccc([N+](=O)[O-])cc2)nc2ccccc2c1=O	ALDH1A1 inh 7.94µM
COc1ccc(/C=C/C2=CCN(C)CC2)cc1	ALDH1A1 inh 25.1µM (no result: HPGD block)
CC[C@@H]1C(=O)OC[C@@H]1Cc1cncn1C	Tau FP inhib inconclusive, JMJD2E inh 25.1µM!
CCN1C(=O)c2ccccc2Sc2ccc(NC(=O)c3ccc(C)c(F)c3)cc21	Tau FP inhib inconclusive (no result: ALDH1A1 inh, JMJD2E inh, HPGD block)
Cc1cc(C)nc(/N=C/c2c(O)n(C)c(=O)n(C)c2=O)n1	ALDH1A1 inh inconclusive, JMJD2E inh inconclusive
Cc1cccc(N2C(=O)NC(=O)C3(Cc4cc(C)ccc4N(C)C3)C2=O)c1 (configuration not stated)	ALDH1A1 inh 8.91µM, Tau fibril ThT inconclusive (no result: HPGD block)
Cc1cccc(-n2c(O)c(C=Nc3ccc(S(N)(=O)=O)cc3)c(=O)[nH]c2=O)c1	none (no result: HPGD block)
Cc1ccc2c(c1)CC1(CN2C)C(=O)NC(=O)N(C(C)C)C1=O (configuration not stated)	Tau FP inhib inconclusive, ALDH1A1 inh inconclusive, Tau fibril ThT inconclusive (no result: HPGD block)
ClCCCCl	none (no result: Tau FP inhib, JMJD2E inh, Tau fluor counter, Tau fibril ThT)
O=C1NC(=S)N(c2ccc(F)cc2)C(=O)/C1=C\c1ccoc1	Tau FP inhib inconclusive, ALDH1A1 inh inconclusive, JMJD2E inh inconclusive, Tau fibril ThT 17.8µM (no result: HPGD block)
CC(=O)O/C(=C1/C[C@H]2[C@@H]3CC=C4C[C@@H](OC(C)=O)CC[C@]4(C)[C@@H]3CC[C@]2(C)C1=O)C(F)(F)F	ALDH1A1 inh inconclusive (no result: Tau FP inhib, JMJD2E inh, Tau fluor counter, Tau fibril ThT)
COc1ccc(-c2nc3ccccc3c(=O)n2-c2ccc(OC)cc2)cc1	ALDH1A1 inh 11.2µM (no result: HPGD block)
O=c1c2ccccc2nc(-c2ccc([N+](=O)[O-])cc2)n1-c1ccccc1	ALDH1A1 inh 3.16µM
C=CCN1C(=O)C2(C(C(=O)OCC)=C(N)Oc3ccccc32)c2c1c1ccccc1oc2=O (configuration not stated)	ALDH1A1 inh 0.398µM
NC(=O)CSP(=O)(c1ccccc1)c1ccccc1	Tau FP inhib inconclusive, Tau fibril ThT 28.2µM
COc1ccc2c(c[n+](C)c3c4cc5c(cc4ccc23)OCO5)c1OC	Tau FP inhib inconclusive, ALDH1A1 inh inconclusive, Tau fluor counter 15.8µM[quencher], HPGD block inconclusive, Tau fibril ThT 12.6µM
COC(=O)[C@@H]1[C@@H](O)[C@@]2(O)c3c(OC)cc(OC)cc3O[C@@]2(c2ccc(OC)cc2)[C@H]1c1ccccc1	none (no result: JMJD2E inh, HPGD block)
COc1cc(/C=N/NC(=O)CN2CCCCC2)ccc1OCc1ccccc1	ALDH1A1 inh 22.4µM, JMJD2E inh inconclusive
CCCCOc1ccc(CC2C(=O)N(C)C(=O)N(C)C2=O)cc1	none
CN1CCN(c2ccc([N+](=O)[O-])c3no[n+]([O-])c23)CC1	Tau FP inhib inconclusive, JMJD2E inh 14.1µM, Tau fluor counter inconclusive, Tau fibril ThT 12.6µM (no result: ALDH1A1 inh, HPGD block)
COc1ccc(CCNCc2ccncc2)cc1	ALDH1A1 inh 22.4µM
C=CCNC(=S)Nc1ccc(OC(=O)Nc2ccc(Cl)c(Cl)c2)cc1	Tau FP inhib 15.8µM, Tau fluor counter inconclusive, Tau fibril ThT inconclusive (no result: ALDH1A1 inh, HPGD block)
Cc1ccc(N2C(=O)NC(=O)/C(=C\c3ccoc3)C2=O)cc1	ALDH1A1 inh inconclusive, Tau fibril ThT inconclusive (no result: HPGD block)
COc1ccc(/C=C/C(=O)c2c(O)n(CCC3=CCCCC3)c(=O)[nH]c2=O)cc1	ALDH1A1 inh inconclusive, Tau fibril ThT inconclusive
